Data taken from article PMC7862700, “An all-to-all approach to the identification of sequence-specific readers for epigenetic DNA modifications on cytosine”.

Legend:
Assay in all cases: DAPPL (digital affinity profiling via proximity ligation, sequencing); 10 mM Tris-HCl pH 7.5, 50 mM NaCl, 1 mM DTT, 4% glycerol, room temperature, 30 min; GST-TFs on glutathione beads, 16-mer random dsDNA library, 0.1% formaldehyde crosslink after washing; high values mean tight binding
Conditions in all cases: protein: recombinant; tags: N-terminal GST; dsDNA, one strand shown
ERF = target: T1, ERF (Homo sapiens, UniProt P50548 1-548)
T1 sequence: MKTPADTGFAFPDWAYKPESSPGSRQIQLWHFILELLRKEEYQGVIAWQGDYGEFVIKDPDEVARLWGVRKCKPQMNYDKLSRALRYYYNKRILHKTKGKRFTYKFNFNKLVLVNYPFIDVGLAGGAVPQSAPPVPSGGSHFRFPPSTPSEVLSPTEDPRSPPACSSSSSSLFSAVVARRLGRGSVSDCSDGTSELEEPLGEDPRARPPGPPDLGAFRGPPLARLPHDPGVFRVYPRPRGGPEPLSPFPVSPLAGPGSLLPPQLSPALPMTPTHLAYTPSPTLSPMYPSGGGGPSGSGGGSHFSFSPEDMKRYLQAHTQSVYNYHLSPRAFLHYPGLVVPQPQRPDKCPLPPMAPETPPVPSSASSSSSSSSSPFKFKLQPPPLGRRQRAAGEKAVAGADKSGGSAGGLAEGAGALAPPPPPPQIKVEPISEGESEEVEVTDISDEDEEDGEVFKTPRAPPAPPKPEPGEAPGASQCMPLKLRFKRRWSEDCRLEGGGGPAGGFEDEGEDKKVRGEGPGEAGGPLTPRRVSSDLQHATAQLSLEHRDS
In short: (§1)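 GST fusions of human transcription factors were expressed in yeast and captured with glutathione beads. Once given DNA barcodes and pooled alongside a tag-only sample, they were incubated for 30 min at room temperature with 200 nmole of a random double-stranded 16-mer DNA library in Tris/NaCl/DTT/glycerol buffer, then washed, crosslinked (0.1% formaldehyde), proximity-ligated, PCR-amplified and sequenced on an Illumina NextSeq500. The binding signal of each hexamer is its read frequency for a factor divided by its frequency for the tag-only sample.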

ETV3L = target: T2, ETV3L (Homo sapiens, UniProt Q6ZN32 1-361)
T2 sequence: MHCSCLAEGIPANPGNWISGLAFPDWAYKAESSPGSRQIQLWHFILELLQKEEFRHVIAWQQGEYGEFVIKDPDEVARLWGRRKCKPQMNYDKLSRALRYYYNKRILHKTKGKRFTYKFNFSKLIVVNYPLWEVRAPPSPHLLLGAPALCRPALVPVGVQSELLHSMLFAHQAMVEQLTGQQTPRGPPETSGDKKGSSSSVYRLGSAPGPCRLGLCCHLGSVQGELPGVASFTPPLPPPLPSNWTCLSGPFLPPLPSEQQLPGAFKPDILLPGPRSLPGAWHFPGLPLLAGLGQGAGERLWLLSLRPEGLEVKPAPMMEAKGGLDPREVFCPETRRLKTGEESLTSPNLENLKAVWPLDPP
In short: as §1

ETS2 = target: T3, ETS2 (Homo sapiens, UniProt P15036 1-469)
T3 sequence: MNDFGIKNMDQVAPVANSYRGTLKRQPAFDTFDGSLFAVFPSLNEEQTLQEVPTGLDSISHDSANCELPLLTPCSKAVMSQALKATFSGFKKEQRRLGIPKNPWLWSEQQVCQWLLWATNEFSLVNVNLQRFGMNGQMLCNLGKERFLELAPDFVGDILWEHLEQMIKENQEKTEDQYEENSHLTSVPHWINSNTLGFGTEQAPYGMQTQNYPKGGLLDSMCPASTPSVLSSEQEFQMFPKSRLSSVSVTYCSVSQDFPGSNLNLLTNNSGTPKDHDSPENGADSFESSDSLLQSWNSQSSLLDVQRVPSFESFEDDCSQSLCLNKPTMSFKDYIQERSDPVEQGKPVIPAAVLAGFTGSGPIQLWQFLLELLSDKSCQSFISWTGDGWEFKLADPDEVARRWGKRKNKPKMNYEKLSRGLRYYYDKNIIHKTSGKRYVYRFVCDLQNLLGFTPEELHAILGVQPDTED
In short: as §1

SPDEF = target: T4, SPDEF (Homo sapiens, UniProt O95238 1-335)
T4 sequence: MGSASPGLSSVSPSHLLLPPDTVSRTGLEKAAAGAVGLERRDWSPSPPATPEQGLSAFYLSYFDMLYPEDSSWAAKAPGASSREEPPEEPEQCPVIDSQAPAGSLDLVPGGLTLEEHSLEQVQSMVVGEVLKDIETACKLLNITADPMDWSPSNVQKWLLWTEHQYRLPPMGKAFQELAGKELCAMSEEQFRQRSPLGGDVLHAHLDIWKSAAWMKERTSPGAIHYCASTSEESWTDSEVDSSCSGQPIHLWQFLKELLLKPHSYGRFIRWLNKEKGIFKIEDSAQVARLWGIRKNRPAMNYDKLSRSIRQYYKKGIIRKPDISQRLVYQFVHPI
In short: as §1

ETV7 = target: T5, ETV7 (Homo sapiens, UniProt Q9Y603 1-341)
T5 sequence: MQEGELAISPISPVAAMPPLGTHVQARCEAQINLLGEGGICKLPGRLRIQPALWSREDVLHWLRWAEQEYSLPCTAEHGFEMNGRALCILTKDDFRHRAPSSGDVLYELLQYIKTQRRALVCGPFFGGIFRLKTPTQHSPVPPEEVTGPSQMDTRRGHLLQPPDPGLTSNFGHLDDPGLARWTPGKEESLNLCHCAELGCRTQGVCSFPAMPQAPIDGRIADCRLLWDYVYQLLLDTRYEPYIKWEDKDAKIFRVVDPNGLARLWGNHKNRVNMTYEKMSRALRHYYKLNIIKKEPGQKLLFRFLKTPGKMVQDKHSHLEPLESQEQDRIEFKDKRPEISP
In short: as §1

ELF5 = target: T6, ELF5 (Homo sapiens, UniProt Q9UKW6-2 1-255)
T6 sequence: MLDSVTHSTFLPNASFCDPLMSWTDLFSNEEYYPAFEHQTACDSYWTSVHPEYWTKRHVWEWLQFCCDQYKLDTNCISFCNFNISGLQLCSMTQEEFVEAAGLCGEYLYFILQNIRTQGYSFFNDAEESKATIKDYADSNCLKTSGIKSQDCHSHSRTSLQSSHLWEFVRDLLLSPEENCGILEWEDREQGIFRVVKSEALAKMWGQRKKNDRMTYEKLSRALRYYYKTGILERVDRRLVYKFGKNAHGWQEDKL
In short: as §1

ETV3 = target: T7, ETV3 (Homo sapiens, UniProt P41162-2 1-143)
T7 sequence: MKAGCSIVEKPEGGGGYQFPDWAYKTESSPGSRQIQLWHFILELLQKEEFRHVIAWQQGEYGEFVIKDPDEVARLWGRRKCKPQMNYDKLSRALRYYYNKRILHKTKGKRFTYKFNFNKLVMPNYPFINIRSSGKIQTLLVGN
In short: as §1

ETV6 = ETV6 (Homo sapiens, UniProt P41212 1-452)
In short: as §1

ETV6, sequence (P41212 whole entry): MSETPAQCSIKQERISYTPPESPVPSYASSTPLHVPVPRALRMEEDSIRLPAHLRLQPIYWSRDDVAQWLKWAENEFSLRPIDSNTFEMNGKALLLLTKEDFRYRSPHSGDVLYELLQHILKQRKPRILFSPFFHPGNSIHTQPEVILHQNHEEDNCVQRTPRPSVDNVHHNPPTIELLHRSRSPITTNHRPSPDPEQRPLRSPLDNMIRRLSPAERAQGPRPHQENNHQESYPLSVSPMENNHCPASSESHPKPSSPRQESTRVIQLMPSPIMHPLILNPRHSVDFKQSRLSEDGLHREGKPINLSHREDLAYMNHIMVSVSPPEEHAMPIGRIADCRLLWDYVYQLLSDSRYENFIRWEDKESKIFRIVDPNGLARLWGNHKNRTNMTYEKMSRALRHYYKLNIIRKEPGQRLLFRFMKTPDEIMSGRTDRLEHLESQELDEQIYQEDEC

Row | Sequence | binding signal (ERF) | binding signal (ETV3L) | binding signal (ETS2) | binding signal (SPDEF) | binding signal (ETV7) | binding signal (ELF5) | binding signal (ETV3) | binding signal (ETV6)
1 | TGACCA | 1.31 fold enrichment (6-mer frequency, TF over GST control) | 1.32 fold enrichment (6-mer frequency, TF over GST control) | 1.23 fold enrichment (6-mer frequency, TF over GST control) | 1.24 fold enrichment (6-mer frequency, TF over GST control) | 1.15 fold enrichment (6-mer frequency, TF over GST control) | 1.16 fold enrichment (6-mer frequency, TF over GST control) | 1.23 fold enrichment (6-mer frequency, TF over GST control) | 1.27 fold enrichment (6-mer frequency, TF over GST control)
2 | ATATTT | 1.55 fold enrichment (6-mer frequency, TF over GST control) | 1.4 fold enrichment (6-mer frequency, TF over GST control) | 1.58 fold enrichment (6-mer frequency, TF over GST control) | 1.54 fold enrichment (6-mer frequency, TF over GST control) | 1.67 fold enrichment (6-mer frequency, TF over GST control) | 1.65 fold enrichment (6-mer frequency, TF over GST control) | 1.65 fold enrichment (6-mer frequency, TF over GST control) | 1.57 fold enrichment (6-mer frequency, TF over GST control)
3 | GTAATT | 1.12 fold enrichment (6-mer frequency, TF over GST control) | 1.21 fold enrichment (6-mer frequency, TF over GST control) | 1.28 fold enrichment (6-mer frequency, TF over GST control) | 1.19 fold enrichment (6-mer frequency, TF over GST control) | 1.3 fold enrichment (6-mer frequency, TF over GST control) | 1.28 fold enrichment (6-mer frequency, TF over GST control) | 1.18 fold enrichment (6-mer frequency, TF over GST control) | 1.3 fold enrichment (6-mer frequency, TF over GST control)
4 | ATTTTC | 1.38 fold enrichment (6-mer frequency, TF over GST control) | 1.42 fold enrichment (6-mer frequency, TF over GST control) | 1.43 fold enrichment (6-mer frequency, TF over GST control) | 1.34 fold enrichment (6-mer frequency, TF over GST control) | 1.39 fold enrichment (6-mer frequency, TF over GST control) | 1.61 fold enrichment (6-mer frequency, TF over GST control) | 1.42 fold enrichment (6-mer frequency, TF over GST control) | 1.43 fold enrichment (6-mer frequency, TF over GST control)
5 | TATCGC | 1.18 fold enrichment (6-mer frequency, TF over GST control) | 1.15 fold enrichment (6-mer frequency, TF over GST control) | 1.1 fold enrichment (6-mer frequency, TF over GST control) | 1.17 fold enrichment (6-mer frequency, TF over GST control) | 1 fold enrichment (6-mer frequency, TF over GST control) | 1.19 fold enrichment (6-mer frequency, TF over GST control) | 1.13 fold enrichment (6-mer frequency, TF over GST control) | 1.08 fold enrichment (6-mer frequency, TF over GST control)
6 | ACGTAA | 1.12 fold enrichment (6-mer frequency, TF over GST control) | 1.09 fold enrichment (6-mer frequency, TF over GST control) | 1.08 fold enrichment (6-mer frequency, TF over GST control) | 1.11 fold enrichment (6-mer frequency, TF over GST control) | 1.08 fold enrichment (6-mer frequency, TF over GST control) | 1.09 fold enrichment (6-mer frequency, TF over GST control) | 1.17 fold enrichment (6-mer frequency, TF over GST control) | 1.07 fold enrichment (6-mer frequency, TF over GST control)
7 | TTGTAG | 1.14 fold enrichment (6-mer frequency, TF over GST control) | 1.2 fold enrichment (6-mer frequency, TF over GST control) | 1.17 fold enrichment (6-mer frequency, TF over GST control) | 1.09 fold enrichment (6-mer frequency, TF over GST control) | 1.12 fold enrichment (6-mer frequency, TF over GST control) | 1.1 fold enrichment (6-mer frequency, TF over GST control) | 1.13 fold enrichment (6-mer frequency, TF over GST control) | 1.13 fold enrichment (6-mer frequency, TF over GST control)
8 | CAACTC | 1.26 fold enrichment (6-mer frequency, TF over GST control) | 1.22 fold enrichment (6-mer frequency, TF over GST control) | 1.26 fold enrichment (6-mer frequency, TF over GST control) | 1.36 fold enrichment (6-mer frequency, TF over GST control) | 1.12 fold enrichment (6-mer frequency, TF over GST control) | 1.16 fold enrichment (6-mer frequency, TF over GST control) | 1.31 fold enrichment (6-mer frequency, TF over GST control) | 1.29 fold enrichment (6-mer frequency, TF over GST control)
9 | ATACTA | 1.09 fold enrichment (6-mer frequency, TF over GST control) | 1.2 fold enrichment (6-mer frequency, TF over GST control) | 1.24 fold enrichment (6-mer frequency, TF over GST control) | 1.17 fold enrichment (6-mer frequency, TF over GST control) | 1.14 fold enrichment (6-mer frequency, TF over GST control) | 1.13 fold enrichment (6-mer frequency, TF over GST control) | 1.14 fold enrichment (6-mer frequency, TF over GST control) | 1.11 fold enrichment (6-mer frequency, TF over GST control)
10 | ACCTCG | 1.2 fold enrichment (6-mer frequency, TF over GST control) | 1.22 fold enrichment (6-mer frequency, TF over GST control) | 1.11 fold enrichment (6-mer frequency, TF over GST control) | 1.06 fold enrichment (6-mer frequency, TF over GST control) | 1.21 fold enrichment (6-mer frequency, TF over GST control) | 1.06 fold enrichment (6-mer frequency, TF over GST control) | 1.1 fold enrichment (6-mer frequency, TF over GST control) | 1.09 fold enrichment (6-mer frequency, TF over GST control)
11 | CAATCA | 1.19 fold enrichment (6-mer frequency, TF over GST control) | 1.2 fold enrichment (6-mer frequency, TF over GST control) | 1.13 fold enrichment (6-mer frequency, TF over GST control) | 1.07 fold enrichment (6-mer frequency, TF over GST control) | 1.04 fold enrichment (6-mer frequency, TF over GST control) | 1.1 fold enrichment (6-mer frequency, TF over GST control) | 1.1 fold enrichment (6-mer frequency, TF over GST control) | 1.16 fold enrichment (6-mer frequency, TF over GST control)
12 | TGACGC | 1.34 fold enrichment (6-mer frequency, TF over GST control) | 1.24 fold enrichment (6-mer frequency, TF over GST control) | 1.12 fold enrichment (6-mer frequency, TF over GST control) | 1.13 fold enrichment (6-mer frequency, TF over GST control) | 1.13 fold enrichment (6-mer frequency, TF over GST control) | 1.19 fold enrichment (6-mer frequency, TF over GST control) | 1.15 fold enrichment (6-mer frequency, TF over GST control) | 1.19 fold enrichment (6-mer frequency, TF over GST control)
